In PubChem BioAssay AID1159580 (chemical genetic matrix, 2015):
The whole screen tested about 5,500 compounds, of which about 2,000 (36%) were called active. Inconclusive results (about 18%) are left out. Cut-off read from the data, not from the text of the source: active = normalized growth mostly below about 0.91 (no sharp cut-off); inconclusive = no clear call, values can overlap the other calls; inactive = mostly above about 0.92. Some of the results follow.

Test: chemical genetic growth profiling, strain panel (AID 1159580);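 note: tested at 20 µM; growth read once vehicle control cultures reached saturation at 30 °C; 1 = growth at the plate median or of vehicle wells; lower values mean less growth of the strain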
Settings: growth OD

Measured: normalized growth

CCOC(=O)C1CCN(C(=S)Nc2ccccc2C(F)(F)F)CC1
inactive: S. cerevisiae deletion strains, locus YAL013W, strain DEP1, hits give low values 1 | S. cerevisiae deletion strains, locus YBR229C, strain ROT2, hits give low values 1 | S. cerevisiae deletion strains, locus YCL061C, strain MRC1, hits give low values 1.02 | S. cerevisiae deletion strains, locus YDL101C, strain DUN1, hits give low values 1.01 | S. cerevisiae deletion strains, locus YDR150W, strain NUM1, hits give low values 0.994 | S. cerevisiae deletion strains, locus YEL061C, strain CIN8, hits give low values 0.998 | S. cerevisiae deletion strains, locus YGR078C, strain PAC10, hits give low values 1.01 | S. cerevisiae deletion strains, locus YHR030C, strain SLT2, hits give low values 0.99 | S. cerevisiae deletion strains, locus YHR087W, strain rtc3, hits give low values 1.02 | S. cerevisiae deletion strains, locus YJR043C, strain POL32, hits give low values 1 | S. cerevisiae deletion strains, locus YJR075W, strain HOC1, hits give low values 0.982 | S. cerevisiae deletion strains, locus YKL190W, strain CNB1, hits give low values 0.994 | S. cerevisiae deletion strains, locus YLR039C, strain RIC1, hits give low values 0.866 | S. cerevisiae deletion strains, locus YLR058C, strain SHM2 (second series), hits give low values 0.996 | S. cerevisiae deletion strains, locus YLR085C, strain ARP6, hits give low values 0.983 | S. cerevisiae deletion strains, locus YLR262C, strain YPT6, hits give low values 0.868 | S. cerevisiae deletion strains, locus YML094W, strain GIM5, hits give low values 1.08 | S. cerevisiae deletion strains, locus YMR219W, strain ESC1, hits give low values 1 | S. cerevisiae deletion strains, locus YMR263W, strain SAP30, hits give low values 1.01 | S. cerevisiae deletion strains, locus YMR307W, strain GAS1, hits give low values 0.913 | S. cerevisiae deletion strains, locus YNL153C, strain GIM3, hits give low values 1.01 | S. cerevisiae deletion strains, locus YNL298W, strain CLA4 (second series), hits give low values 0.973 | S. cerevisiae deletion strains, locus YNL322C, strain KRE1, hits give low values 1.01 | S. cerevisiae deletion strains, locus YNR030W, strain Alg12, hits give low values 0.978 | S. cerevisiae deletion strains, locus YOL006C, strain TOP1, hits give low values 1.04 | S. cerevisiae deletion strains, locus YPL055C, strain LGE1, hits give low values 1.03 | S. cerevisiae deletion strains, locus YPL241C, strain CIN2, hits give low values 1.01 | S. cerevisiae deletion strains, locus YPR135W, strain CTF4, hits give low values 0.982 | S. cerevisiae strains, strain wild type, hits give low values 1.01
